UBC13 polyUb – UBC13 polyubiquitin chain formation inhibitors, primary screen, biochemical, TR-FRET, uHTS; AID 485273, 2010; hit rate 0.47% among 330,000; Ubiquitin-conjugating enzyme E2 N (Homo sapiens), P61088; inhibition, % at 20 µM; in the data active means inhibition above about 45%, passing the limit was not always enough
Target sequence (P61088 whole entry, looked up): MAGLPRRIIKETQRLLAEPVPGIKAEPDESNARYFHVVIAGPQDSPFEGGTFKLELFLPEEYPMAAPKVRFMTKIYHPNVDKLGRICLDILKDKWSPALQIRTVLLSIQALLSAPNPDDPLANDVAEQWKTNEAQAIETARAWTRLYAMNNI
PREPL inh – PREPL enzyme inhibitors, primary screen, biochemical, fluorescence polarization; Prolyl endopeptidase-like (Homo sapiens), Q4J6C6; recombinant PREPL, fluorescence polarization activity-based probe; inhibition, % at 5.96 µM; hit rate 0.68% among 320,000; in the data active means inhibition above about 43%;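 further: 0% = enzyme with DMSO and 100% = wells lacking enzyme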
ATG4B inhibitor – ATG4B protease inhibitors, primary screen, biochemical, fluorescence, uHTS; Cysteine protease ATG4B (Homo sapiens), Q9Y4P1; ATG4B cleavage of LC3-PLA2, NBD-HPC fluorescence, 1 h; hit rate 0.51% among 340,000; inhibition, % at 8.33 µM; in the data active means inhibition above about 40%
Target sequence (Q9Y4P1 whole entry, looked up): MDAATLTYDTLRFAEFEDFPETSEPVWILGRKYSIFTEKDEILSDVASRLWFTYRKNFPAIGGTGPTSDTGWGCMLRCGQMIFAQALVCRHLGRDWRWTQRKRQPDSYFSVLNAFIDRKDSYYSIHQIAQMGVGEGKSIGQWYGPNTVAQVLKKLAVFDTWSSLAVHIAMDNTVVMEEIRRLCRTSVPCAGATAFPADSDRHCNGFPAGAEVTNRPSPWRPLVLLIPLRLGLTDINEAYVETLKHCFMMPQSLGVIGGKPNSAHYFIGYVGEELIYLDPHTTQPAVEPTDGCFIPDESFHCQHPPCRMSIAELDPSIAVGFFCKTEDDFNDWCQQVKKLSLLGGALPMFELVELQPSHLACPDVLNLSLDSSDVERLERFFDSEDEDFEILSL
MEKK2wt PB1 HTS – modulators of MEK5 binding to wildtype MEKK2, primary screen, biochemical, multiplex bead flow cytometry, Alexa488-MEK5; AID 1531, 2009; hit rate 1.1% among 290,000; Alexa488-MEK5 binding to MEKK2 WT; actives lie on both sides; Mitogen-activated protein kinase kinase kinase 2 (Homo sapiens), Q9Y2U5; binding response (% of control), % at 10 µM; in the data active means binding response below about 67% or above about 130%
MEKK3 PB1 HTS – modulators of MEKK3-MEK5 PB1 binding, primary screen, biochemical, wildtype MEKK3, multiplex bead flow cytometry, Alexa488-MEK5. Mitogen-activated protein kinase kinase kinase 3 (Homo sapiens), Q99759. bead-based flow cytometry, Alexa488-MEK5 binding to MEKK3; actives lie on both sides; 0 = blocked by unlabeled MEK5, 100 = vehicle. binding response (% of control), % at 10 µM. hit rate 1.4% among 290,000;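 active means binding response more than 3 SD above or below the average of its plate-row segment, actives on both sides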;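 further: Alexa488 bead fluorescence after subtracting the streptavidin-only scavenger bead signal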
MEKK2 mut-MEK5 – MEK5 binding signal on mutant MEKK2 PB1, primary screen, biochemical, multiplex bead flow cytometry, Alexa488-MEK5. AID 1530, 2009. hit rate 0.35% among 290,000. percent response, % at 10 µM. Alexa488-MEK5 binding to MEKK2 mutant; in the data active means percent response above about 24%, passing the limit was not always enough
MEKK2wt confirm – modulators of MEK5 binding to wildtype MEKK2, confirmation, biochemical, single concentration, multiplex bead flow cytometry | binding response (% of control), % at 10 µM | shares compounds with MEKK3 PB1 HTS | Alexa488-MEK5 binding to MEKK2 WT; actives lie on both sides | AID 1892, 2009 | hit rate 2.4% among 5,900; in the data active means binding response below about 16% or above about 210%; inactive means in between
MEKK2mut confirm – mutant MEKK2 PB1-MEK5 binding signal retest – biochemical, single concentration, multiplex bead flow cytometry, confirmation; shares compounds with MEKK3 PB1 HTS; Alexa488-MEK5 binding to MEKK2 mutant; percent response, % at 10 µM; hit rate 2% among 5,900; in the data active means percent response mostly above about 71%, no sharp cut-off; inactive means mostly below about 38%;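 further: higher means compound restores mutant binding toward wildtype level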
MEKK3-MEK5 inh – MEKK3 wild-type PB1 binding to MEK5, inhibitors, confirmation, biochemical, bead multiplex flow cytometry, single concentration, wildtype; hit rate 1.8% among 5,900; AID 1894, 2009; binding response (% of control), % at 10 µM; Alexa488-MEK5 binding to MEKK3; stronger effect = lower value; shares compounds with MEKK3 PB1 HTS;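 active means binding response below 72% of control, or above a set upper limit, though filed actives all read lower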;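 further: 100% = DMSO only wells and 0% = binding blocked by excess unlabeled MEK5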
Active calls of the source: *; . = no result shown; [ ] = another dose, or the depositor's remark. Compounds with a hit are over-represented: about 3.1% of the library has one in this group of screens.

SMILES	UBC13 polyUb	PREPL inh	ATG4B inhibitor	MEKK2wt PB1 HTS	MEKK3 PB1 HTS	MEKK2 mut-MEK5	MEKK2wt confirm	MEKK2mut confirm	MEKK3-MEK5 inh
O=C(Nc1ccccc1)c1ccccc1NS(=O)(=O)c1ccc(Cl)s1	-5.3	2.0	5.8	104.0	103.0	3.0	.	.	.
CC1CC(C)(C)CC2(C1)NC(=O)N(CC(=O)OCC(=O)Nc1cc(S(=O)(=O)N3CCCCC3)ccc1Cl)C2=O (stereo unspecified)	.	.	-16.4	.	.	.	.	.	.
CC(C(=O)N1CCCC1)N(c1ccccc1)S(C)(=O)=O (stereo unspecified)	-2.1	-4.5	.	98.0	89.0	-1.0	.	.	.
COc1cc(OC)c2c(C)cc(=O)oc2c1C(CCN1CCOCC1)c1ccc(N(C)C)cc1 (stereo unspecified)	14.4	3.3	3.2	100.0	92.0	5.0	.	.	.
O=C1N(Cc2cccc(Cl)c2)C[C@@H]2C[C@@H](c3c[nH]c4ccccc34)N3CCC[C@@]123	-4.1	-62.0	-6.0	.	63.0*[inhibitor]	22.0	84.0	-10.0	72.0
COc1ccccc1N1CCN(S(=O)(=O)c2ccccc2)CC1	4.8	3.3	-6.9	96.0	94.0	-4.0	.	.	.
Cc1cc(C)c[n+](-c2nc3ccccc3nc2[N-]S(=O)(=O)c2ccc(Cl)cc2)c1	-2.0	-0.6	-3.3	111.0	137.0*	0.0	103.0	2.0	103.0
CCCOc1ccc(C2=NNC(=O)CC2)cc1	0.7	-4.8	-4.9	99.0	68.0*[inhibitor]	-1.0	96.0	-9.0	98.0
CCNc1ccc(C(=O)OCC(=O)NC(=O)NCC(C)C)cc1[N+](=O)[O-]	-6.3	8.9	3.5	98.0	99.0	5.0	.	.	.
CCOc1cc(N2CCOCC2)c(OCC)cc1NC(=O)c1cc(S(=O)(=O)N2CCOCC2)ccc1F	2.4	11.2	1.3	.	.	.	.	.	.
COc1ccccc1N1CCN(C(=O)c2ccc3ncsc3c2)CC1	.	.	-7.5	.	.	.	.	.	.
O=S(=O)(c1ccc2c(c1)OCCO2)C1CCC(S(=O)(=O)c2c(F)cccc2F)CC1 (stereo unspecified)	-4.6	-6.6	7.2	.	.	.	.	.	.
Cc1ccc(N2CCN(C3=NC(=O)/C(=C\c4cn[nH]c4-c4ccccc4)S3)CC2)cc1	-18.7	28.5	38.7	103.0	135.0*	0.0	98.0	-1.0	98.0
Oc1c(Cl)cc(Cl)cc1/C=N/Nc1ncc(Br)cn1	-11.2	19.0	-9.2	126.0	138.0*	1.0	102.0	-3.0	100.0
COc1c(O)cc2c(c1O)C1OC(CO)C(O)C(O)C1OC2=O (stereo unspecified)	-7.0	-10.3	-5.3	.	.	.	.	.	.
COc1ccc(N2CCN(C(=O)CN(Cc3ccccc3)S(C)(=O)=O)CC2)cc1	-2.4	11.1	-13.0	64.0	55.0*[inhibitor]	-22.0	111.0	13.0	106.0
CN1CCN(c2ccccc2NC(=O)c2ccc(-c3ccc(Cl)c(Cl)c3)o2)CC1	8.4	25.0	-8.7	139.0*	105.0	19.0	157.0	40.0	109.0
O=S(=O)(c1cccc(Cl)c1)N1CCN(S(=O)(=O)c2ccc3c(c2)OCCO3)CC1	-9.7	13.1	-4.3	.	.	.	.	.	.
Cc1cc(N)n(-c2ccccc2)n1	-5.3	-5.4	-2.6	.	.	.	.	.	.
CCN(CC)c1ccc(/C=C/C(=O)c2ccc(Br)cc2)cc1	.	-9.8	-9.1	344.0*	111.0	431.0*	82.0	-40.0	87.0
O=C(NCCCN1CCCC1)c1cc(Sc2ccc(F)cc2)nc2ccccc12	0.4	-25.5	-1.5	122.0	133.0*	1.0	125.0	13.0	104.0
Cc1ccccc1C(=O)N(Cc1nc2ccccc2c(=O)[nH]1)C1CCCC1	7.9	-46.9	-0.2	113.0	128.0*	0.0	99.0	0.0	102.0
Nc1ccccc1Nc1cc(-c2ccccc2)nn1-c1cccc(Cl)c1	-7.6	4.0	14.5	113.0	141.0*	1.0	109.0	2.0	102.0
C[C@@]12CCC=C[C@H]1[C@H](c1ccc(C(F)(F)F)cc1)N(Cc1ccccc1)C2=O	1.4	3.4	17.1	86.0	100.0	1.0	.	.	.
C#CCOCCOCCOCCNc1nc(N2CCN(C(=O)Cn3cc(CCCCN)nn3)CC2)nc(N2CCN(C(=O)[C@H]([C@@H](C)CC)n3cc(CCCCN)nn3)CC2)n1	39.2	5.5	-3.1	.	.	.	.	.	.
SMILES	UBC13 polyUb	PREPL inh	ATG4B inhibitor	MEKK2wt PB1 HTS	MEKK3 PB1 HTS	MEKK2 mut-MEK5	MEKK2wt confirm	MEKK2mut confirm	MEKK3-MEK5 inh
CCCN1CCN(C(=O)c2nn(-c3ccc(OC)cc3)c(=O)c3c2c2ccccc2n3C)CC1	-14.6	7.4	-10.9	102.0	102.0	5.0	.	.	.
Cn1nnc2ccccc2c1=O	10.3	0.8	5.5	129.0	141.0*	7.0	100.0	-2.0	98.0
O=C(NCCc1ccc(Cl)cc1)C1CCCN(c2ncnc3c2nc2n3CCCCC2)C1 (stereo unspecified)	5.5	0.6	3.7	97.0	97.0	0.0	.	.	.
CCN1CCN(C(c2ccc(OC)cc2)c2nnnn2Cc2ccc3c(c2)OCO3)CC1 (stereo unspecified)	12.5	12.5	-10.6	132.0	144.0*	7.0	100.0	1.0	101.0
Cc1cc2c(=O)n(C)c(SCC(=O)NCC3CCCO3)nc2s1 (stereo unspecified)	.	.	-1.3	.	.	.	.	.	.
CN1CCN(c2ccccc2NC(=O)c2cccc(OCc3ccccc3)c2)CC1	-0.5	30.1	8.9	137.0*	111.0	21.0	137.0	19.0	105.0
O=C(C[n+]1cc(-c2ccc(F)cc2)n2c1CCC2)Nc1nc(-c2ccc(F)cc2)cs1	28.1	-44.2	-5.9	134.0	127.0	2.0	.	.	.
CC1CC2=C(C(=O)O1)C(c1ccc(Cl)cc1)Nc1ccccc1N2 (stereo unspecified)	0.8	19.1	2.2	91.0	71.0*[inhibitor]	-1.0	104.0	8.0	104.0
COc1ccc(/C=N/S(=O)(=O)c2ccc(C)cc2)cc1	-11.6	-2.1	-2.9	97.0	94.0	-2.0	.	.	.
OC(COC(c1ccccc1)c1ccccc1)CN1CCc2ccccc2C1 (stereo unspecified)	12.4	6.7	21.3	102.0	103.0	6.0	.	.	.
CCc1cccc2c(N=O)c(O)[nH]c12	-0.1	12.9	7.4	110.0	136.0*	0.0	108.0	8.0	105.0
COc1cccc(O)c1CN1CCC(C(=O)Nc2ccc(Oc3cccnc3)cc2)CC1	-0.3	13.9	1.3	114.0	101.0	11.0	.	.	.
